What was measured:
HCC1937 = assay: relative cell viability, compound + erastin, vs DMSO (fraction of DMSO control); higher = less growth inhibition; conditions: 72 h
MDA-MB-231 = assay: as above; conditions: 72 h
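Also: viability read by CCK-8 kit in 96-well plates, part of a combination screen pairing lipid-metabolism-targeting compounds with erastin.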

COc1ccc2c(c1)c(CC(=O)O)c(C)n2C(=O)c1ccc(Cl)cc1 [Indometacin] + CCOc1ccccc1-n1c(C(C)N2CCN(C(=O)COc3ccc(Cl)cc3)CC2)nc2ccccc2c1=O [erastin]
relative cell viability (HCC1937): 0.941
relative cell viability (MDA-MB-231): 0.639

Nc1cccc(S(=O)(=O)N2CCCN(S(=O)(=O)c3ccc4c(c3)OCCO4)CC2)c1 + CCOc1ccccc1-n1c(C(C)N2CCN(C(=O)COc3ccc(Cl)cc3)CC2)nc2ccccc2c1=O [erastin]
relative cell viability (HCC1937): 0.817
relative cell viability (MDA-MB-231): 0.553

CCCCCCS(=O)(=O)NC(=O)c1ccc(CSCc2ccc(-c3ccccc3)cc2)cc1 + CCOc1ccccc1-n1c(C(C)N2CCN(C(=O)COc3ccc(Cl)cc3)CC2)nc2ccccc2c1=O [erastin]
relative cell viability (HCC1937): 0.705
relative cell viability (MDA-MB-231): 0.733

CCCCCC=CC(=O)CCc1ccc(O)c(OC)c1 [6-Shogaol] + CCOc1ccccc1-n1c(C(C)N2CCN(C(=O)COc3ccc(Cl)cc3)CC2)nc2ccccc2c1=O [erastin]
relative cell viability (HCC1937): 0.639
relative cell viability (MDA-MB-231): 0.559

COc1ccc(Nc2ccn(-c3ccccc3)n2)cc1 + CCOc1ccccc1-n1c(C(C)N2CCN(C(=O)COc3ccc(Cl)cc3)CC2)nc2ccccc2c1=O [erastin]
relative cell viability (HCC1937): 0.686
relative cell viability (MDA-MB-231): 0.902

N=C(N)NCCC(=O)O [3-Guanidinopropionic Acid] + CCOc1ccccc1-n1c(C(C)N2CCN(C(=O)COc3ccc(Cl)cc3)CC2)nc2ccccc2c1=O [erastin]
relative cell viability (HCC1937): 0.714
relative cell viability (MDA-MB-231): 0.852

O=C1c2cccc(O)c2C(=O)c2c(O)cccc21 [Antrapurol] + CCOc1ccccc1-n1c(C(C)N2CCN(C(=O)COc3ccc(Cl)cc3)CC2)nc2ccccc2c1=O [erastin]
relative cell viability (HCC1937): 0.735
relative cell viability (MDA-MB-231): 0.903

CC1(C)CC[C@]2(C(=O)O[C@@H]3O[C@H](CO)[C@@H](O)[C@H](O)[C@H]3O)CC[C@]3(C)C(=CC[C@@H]4[C@@]5(C)CC[C@H](O[C@@H]6O[C@H](C(=O)O)[C@@H](O)[C@H](O)[C@H]6O)C(C)(C)[C@@H]5CC[C@]43C)[C@@H]2C1 [Chikusetsusaponin IVa] + CCOc1ccccc1-n1c(C(C)N2CCN(C(=O)COc3ccc(Cl)cc3)CC2)nc2ccccc2c1=O [erastin]
relative cell viability (HCC1937): 0.592
relative cell viability (MDA-MB-231): 0.682

CC(C)(CCCCCC(O)CCCCCC(C)(C)C(=O)O)C(=O)O + CCOc1ccccc1-n1c(C(C)N2CCN(C(=O)COc3ccc(Cl)cc3)CC2)nc2ccccc2c1=O [erastin]
relative cell viability (HCC1937): 0.421
relative cell viability (MDA-MB-231): 0.405
